Laboratory results: ChEMBL document CHEMBL1157539, “Thousands of chemical starting points for antimalarial lead identification” (Nature, 2010)
Residues, ends and D or L forms follow the SMILES beside them. *: point of attachment. Boc = CC(C)(C)OC(=O)*

Columns and labels:
Format in all cases: functional
[1] = test system: Plasmodium falciparum; assay: GSK_TCMDC: Inhibition of Plasmodium falciparum 3D7 in whole red blood cells, using parasite LDH activity as an index of growth. Test compounds present at 2uM
[2] = test system: Plasmodium falciparum; assay: GSK_TCMDC: Inhibition of Plasmodium falciparum Dd2 in whole red blood cells, using parasite LDH activity as an index of growth. Test compounds present at 2uM
[3] = test system: HepG2; assay: GSK_TCMDC: Percent inhibition of human HepG2 cell line. Test compounds present at 10uM.

Row | SMILES | Inhibition [1] | Inhibition [2] | Inhibition [3]
1 | CN(C)c1cccc2c1nc(-c1ccco1)n2CC1CCCN1.O=C(O)C(F)(F)F (stereo not drawn) | 86% | 46% | 0%
2 | Cc1ccc(CNC(=O)c2ccc(CN3CCCN(Cc4ccsc4)CC3)cc2)cc1.O=C(O)C(F)(F)F | 93% | 0% | 16%
3 | Cc1cccc2nc(-c3ccc(-c4ccc(CNCCCNS(C)(=O)=O)cc4)s3)[nH]c12.O=C(O)C(F)(F)F | 99% | 4% | 13%
4 | O=C(NNC(=O)c1ccc(CCN2CCC(c3nc(COCC(F)(F)F)c(-c4ccc(F)cc4)o3)CC2)cc1)Nc1ccc(Oc2ccccc2)cc1 | 100% | 89% | 38%
5 | COc1cccc2cc(C(=O)N[C@@H](CC(C)C)C(=O)NC(/C=N/NC(=O)c3ccccc3)CCc3ccccc3)oc12 (stereo partly drawn) | 88% | 73% | 8%
6 | CCN(CC)CCN(CCN(CC)CC)c1ccc2c(c1)Sc1c(Cl)ccc(Cl)c1S2.Cl | 98% | 94% | 31%
7 | CC(=O)Nc1ccc(OCCN(Cc2ccccc2C(F)(F)F)c2ccc(C#N)c(C(F)(F)F)c2)c(Cl)c1 | 98% | 78% | 0%
8 | CCCC(C)NC(=O)[C@H](CC1CCCCC1)NC(=O)c1ccc(O)c(-c2ccc(OC)cc2)c1 (stereo partly drawn) | 89% | 37% | 3%
9 | O=C(NCC1CCCCC1)c1cc(=O)c2ccccc2o1 | 98% | 77% | 0%
10 | CCN(CC)CCN(Cc1ccc(-c2ccc(C(F)(F)F)cc2)cc1)C(=O)Cn1c(CCc2cc(F)c(F)cc2F)nc(=O)c2ccccc21.O=C(O)C(O)C(O)C(=O)O | 99% | 50% | 39%
11 | COc1ccc(C2CCN(CCCCNC(=O)c3ccc(NC(=O)c4ccc(Cl)cc4)cc3)CC2)c(OC)c1.Cl | 100% | 95% | 32%
12 | CC(=O)Oc1cc(C)ccc1C1CCN(CCCCNC(=O)c2ccc(NC(=O)c3ccc(Cl)cc3)cc2)CC1 | 100% | 57% | 12%
13 | COC(=O)CC[C@H](NC(=O)[C@H](C)NC(=O)OC(C)(C)C)C(=O)OC (Boc-Ala-Glu(OMe)-OMe) | 95% | 0% | 12%
14 | CC(Oc1ccc(Cl)cc1)C(=O)Nc1cc(C(F)(F)F)ccc1N1CCOCC1 (stereo not drawn) | 97% | 97% | 14%
15 | O=C(NCCCCCN1CCC(c2c[nH]c3ccccc23)CC1)Nc1ccc(Cl)cc1Cl | 99% | 15% | 71%
16 | COC(=O)c1cc(C(O)CNC(C)CCc2cccc(F)c2)ccc1O.Cl (stereo not drawn) | 94% | 77% | 38%

Row | SMILES | Inhibition [1] | Inhibition [2] | Inhibition [3]
17 | CC(C)N1CCC(N(Cc2ccc(-c3ccc(C(F)(F)F)cc3)cc2)C(=O)Cn2c(SCc3cccc(F)c3F)cc(=O)c3ccccc32)CC1.O=C(O)C(O)C(O)C(=O)O | 100% | 77% | 52%
18 | Cl.Clc1ccc(OCc2ccccc2)c(Cc2ccc(-c3nc4cnccc4[nH]3)o2)c1 | 99% | 6% | 2%
19 | CCc1cccc(NC(=O)c2ccc(CN3CCCN(CC4CCCCC4)CC3)cc2)c1.O=C(O)C(F)(F)F | 84% | 36% | 44%
20 | COC(=O)CNC(c1ccccc1)c1cc(Br)ccc1NC(=O)c1ccccc1Br (stereo not drawn) | 99% | 77% | 10%
21 | COc1ccc2ncc(F)c(CCN3CC[C@@H](CNCc4nc5c(cc4C)SCC(=O)N5)C3)c2n1.Cl | 91% | 42% | 14%
22 | Cl.N#Cc1ccc2c(c1)CCN(CCC1CCC(NC(=O)c3cc4ccccc4[nH]3)CC1)CC2 (stereo not drawn) | 89% | 25% | 17%
23 | Cc1cccc2nc(-c3ccc(-c4cccc(NC(=O)C(C)CN5CCN(C)CC5)c4)s3)[nH]c12 (stereo not drawn) | 97% | 75% | 11%
24 | COc1cc(F)c2nccc([C@@H](O)CN3CCC(NCc4ccc5c(n4)NC(=O)CS5)C(F)C3)c2c1.Cl (stereo partly drawn) | 87% | 80% | 32%
25 | Cc1cccc2nc(-c3ccc(-c4ccc(NC(=O)NCc5ccccc5)cc4)s3)[nH]c12 | 93% | 8% | 79%
26 | Cc1ccc2sc(N(CCCn3ccnc3)C(=O)c3ccco3)nc2c1C.Cl | 93% | 98% | 9%
27 | COc1ccc(NC(=O)/C=C/c2ccccc2Cl)cc1OCCN1CCC(NC2CC2)CC1 | 100% | 66% | 23%
28 | Cc1cccc2nc(-c3cccc(-c4ccc(NC(=O)C(C)CN5CCN(C)CC5)cc4)c3)[nH]c12 (stereo not drawn) | 99% | 100% | 7%
29 | CC(=O)c1ccc(NC(=O)C2c3ccccc3C(=O)N(CC(C)C)C2c2cccs2)cc1 (stereo not drawn) | 99% | 51% | 13%
30 | COc1ccc(-c2nonc2NC(=O)c2cccc(C)c2)cc1OC | 97% | 8% | 24%
31 | CS(=O)(=O)O.CSc1ccc2ccccc2c1CNCCCCCCNCc1c(SC)ccc2ccccc12 | 99% | 74% | 83%
